# Assay results as given in PubChem BioAssay (NCI).
# About 83,000 compounds went through this panel and 20% of them were active in at least one assay; those are over-represented in the sample as a whole.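 In brief: 96-well plates, 48 h treatment, single concentration, percent growth endpoint.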 Unmarked numbers belong to inactive results. The source made the active and inactive calls. The calls were made as follows: active = growth percent below 10; inactive = the rest.
# Test system: HL-60(TB) leukemia
# Assay: NCI-60 one-dose screen, 48 h (100 = growth as untreated, 0 = no growth, -100 = all killed)
# Conditions: 10 µM unless noted
row,SMILES,growth
1,CN(CSc1ccc(Cl)cc1)c1ccc(CSc2ccc(Cl)cc2)cc1,-16.2% (active)
2,COc1cc2c(cc1OC)C(=O)OC2,156%
3,CC1=C/C(=N\N=C2/C=C(C)CC(C)(C)C2)CC(C)(C)C1,84.1%
4,CCC(=O)Nc1ccccc1C#C/C=C\C#Cc1ccccc1C(F)(F)F,17.3%
5,CC/C(=C(\CC)c1ccc(OCCN(CC)CC)cc1)c1ccc(OCCN(CC)CC)cc1,-3.52% (active)
6,N#C/C(=C\c1ccc(C(F)(F)F)cc1)c1cc2ccccc2[nH]1,89.3%
7,c1ccc(-c2nc(N3CCNCC3)c3oc(-c4ccccc4)nc3n2)cc1,-46.5% (active)
8,O=C(Nc1ccc(Cl)cn1)C1(c2ccccc2)CCCCC1,51.5%
9,S=c1nc(CS)[nH]c2ccccc12,101%
10,CCOC(=O)CSc1nc2sc3c(c2c(=O)n1-c1ccc([N+](=O)[O-])cc1)CCCCC3,88.4%
11,COC(=O)C(Cc1ccccc1)NC(=O)c1ccc(NC(=O)c2[nH]c(C)c(Cl)c2Cl)c(OC(C)C)c1 (stereo not given),99.7%
12,C[C@@H]1NC(=O)[C@H](Cc2ccccc2)N(Cc2cccnc2)C1=O,103%
13,CCCCCC(C)(CC(=O)O)CC(=O)O,90.5%
14,CC/C(=C(/c1ccc(OCCN(C)C)cc1)c1ccc(OC(=O)CCC(=O)c2c(C)[nH]c(/C=C3\N=C(c4ccc[nH]4)C=C3OC)c2C)cc1)c1ccccc1,24.2%
15,Cc1cc(-c2ccc(N(C)C)cc2)c2sc(=O)[nH]c2n1,14.3%
16,COc1ccc2c(c1)C/C(=C\c1cc(-c3ccc4c(c3)OCO4)n[nH]1)C2=O,88.3%
17,S=c1c2ncccc2c(-c2ccccn2)nn1Cc1ccccn1,71.6%
18,CCOC(=O)c1cc(C(=O)c2ccc(Br)cc2)n2ccc(/C=C/c3cc[n+](CC(=O)c4ccc(OC)cc4)cc3)cc12,58.1%
19,C=C1C(=O)O[C@H]2[C@H]1CC/C(COC(=O)c1ccccc1)=C\CC[C@@]1(C)O[C@@H]21,-59.5% (active)
20,CCOC(=O)N1CCc2c(sc3c2C(=O)N[C@H](c2ccc(OC)cc2)N3)C1,99.8%

row,SMILES,growth
1,CC1(C)O[C@H]2OC3CCC(=O)CC3(O)[C@H]2O1 (stereo not given in full),102%
2,Oc1c(CNCCNCc2cc(Cl)cc(Cc3ccccc3)c2O)cc(Cl)cc1Cc1ccccc1,-0.262% (active)
3,CCOP(=O)(OCC)/C(C#N)=C/c1c(C)[nH]c2ccccc12,96.6%
4,CC1(C)CCC(C)(C)NC(=S)N1,89.3%
5,CC(CNC(Cc1ccccc1)c1ccccc1)NC(Cc1ccccc1)c1ccccc1 (stereo not given),26.2%
6,O=C(Nc1ccccc1)Nc1ncnc2c1ncn2-c1ccc(Cl)cc1,95.3%
7,O=C1C[C@H](c2ccccc2)[C@H](c2ccccc2)C1,88.1%
8,Cc1ccc2[nH]c(=S)[nH]c(=O)c2c1,105%
9,CCOC(=O)C(CC(c1ccccc1)N1CCCCC1)[N+](=O)[O-] (stereo not given),73.4%
10,CC1=C(O)C(=O)C(C(C#N)(C#N)C(C#N)C#N)C1 (stereo not given),91.7%
11,COc1cc(-c2nc3sccn3c2-c2ccnc(NCCCNS(=O)(=O)c3ccc(F)cc3)n2)ccc1F,64.9%
12,Cc1[nH]ccc2cc3nc4ccccc4c3cc12,16.4%
13,FC(F)(F)Oc1cccc(-c2cnc3ccc(-c4ccncc4)nn23)c1,-19.3% (active)
14,c1ccc(-c2nnc(-c3ccccn3)s2)nc1,95.8%
15,CC(C)(C)C(=O)OCOP(=O)(OCOC(=O)C(C)(C)C)C1CCCN(OC(=O)c2ccccc2)C1=O (stereo not given),35.1%
16,COC(=O)c1oc2c(C(C)=O)c(OCCCN(C)C)ccc2c1C,75.3%
17,CCN(CC)c1ccc2c(c1)OS(=O)(=O)N=C2,101%
18,COc1ccc(Cl)cc1NC(=O)c1cc2c(n1C)-c1nc(NC(=O)C(C)C)sc1CC2,74.7%
19,CCC1CCCCN1C(=S)N/N=C(\C)c1ccccn1 (stereo not given),8.04% (active)
20,CC(=O)N1C/C(=C/c2ccc(Cl)cc2)C(=O)/C(=C/c2ccc(Cl)cc2)C1,4.97% (active)
